FLuc counter = inhibits or activates purified firefly luciferase, miR-21 counter-screen. Potency, µM (doses to about 57.5 µM), hits mostly inhibitors. P08659. purified FLuc, Km substrates, luminescence inhibition. 360,000 tested, 6.9% active; also: nearly all actives have a fitted effect of over 55% in size
Target sequence (P08659 whole entry, looked up): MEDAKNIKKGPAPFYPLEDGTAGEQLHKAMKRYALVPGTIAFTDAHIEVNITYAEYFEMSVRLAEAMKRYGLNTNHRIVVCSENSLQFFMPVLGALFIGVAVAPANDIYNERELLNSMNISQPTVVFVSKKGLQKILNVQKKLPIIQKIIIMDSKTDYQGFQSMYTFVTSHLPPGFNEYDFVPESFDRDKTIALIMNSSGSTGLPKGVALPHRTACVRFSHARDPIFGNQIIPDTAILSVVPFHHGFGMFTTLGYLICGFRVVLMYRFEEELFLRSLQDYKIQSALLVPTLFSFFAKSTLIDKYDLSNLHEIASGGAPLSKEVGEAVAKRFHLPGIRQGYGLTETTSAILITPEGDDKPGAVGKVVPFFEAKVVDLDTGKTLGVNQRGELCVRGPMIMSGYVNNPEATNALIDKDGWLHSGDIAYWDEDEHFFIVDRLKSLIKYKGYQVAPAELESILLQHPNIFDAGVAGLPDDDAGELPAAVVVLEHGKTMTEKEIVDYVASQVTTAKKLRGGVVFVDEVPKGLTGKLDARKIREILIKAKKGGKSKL
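Purified P. pyralis luciferase (10nM final) with 10uM D-luciferin and 10uM ATP (Km levels) in 50mM Tris acetate pH 7.5, 10mM Mg acetate, 0.01% Tween-20, 0.05% BSA; qHTS 6-point titration, ~60 µM downward; luminescence read.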
NPC1 promoter act = activators of NPC1 promoter. Huh7 NPC1 promoter luciferase reporter, 24 h. Potency, µM (series often up to 9.22 µM), actives largely listed as activators. 320,000 tested, 2.4% active; also: nearly all actives have a fitted effect of over 60% in size
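Luminescence read-out of NPC1 promoter-driven luciferase in stably transfected Huh7 cells; compounds delivered in DMSO and left 24 h at 37C, 5% CO2, qHTS titration format.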
SMN2 splice up = enhancers of SMN2 splice variant expression. HEK293 SMN2-luciferase splicing reporter, luminescence, 30-36 h. Potency, µM (series often up to 46.1 µM), hits mostly activators. 210,000 tested, 2.8% active. AID 1458; also: nearly all actives have a fitted effect of over 55% in size
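HEK293 cells carry an SMN2 […]–luciferase reporter in which exon 7 inclusion puts luciferase in frame. Cells were plated 10-12 h before compound addition, then incubated 30-36 h at 37C. ONE-Glo luminescence was read; sodium butyrate at 4.5 mM final served as control.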
ELG1 genotox = induces genotoxicity in HEK293T cells with luciferase-tagged ELG1; AID 504466; HEK293T ELG1-luciferase reporter, luminescence, 16 h; 330,000 tested, 1.3% active; Potency, µM (highest dose often 46 µM), most hits filed as activators; also: nearly all actives have a fitted effect of over 60% in size
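Step 1: seed 2,000 HEK293T ELG1-luciferase cells per well. Step 2: add compound or DMSO, incubate 16 hr at 37 °C. Step 3: ONE-Glo, 30 min at room temperature, read luminescence.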
ELG1 DNA repair = ELG1-dependent DNA repair inhibition; HEK293T ELG1-luciferase reporter, luminescence, 16 h; DNA damage induced by 5-fluorouridine; Potency, µM (doses to about 46.1 µM), actives largely listed as inhibitors; 330,000 tested, 2.3% active; AID 504467; also: nearly all actives have a fitted effect of over 55% in size
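Step one: seed 2,000 cells per well. Step two: pin-transfer compound or DMSO alongside 5-fluorouridine. Step three: incubate 16 hr, 37 °C, 5% CO2. Step four: add ONE-Glo, wait 30 min, read luminescence.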
Rab9 promoter act = activators of Rab9 promoter; Huh7 Rab9 promoter-luciferase reporter, luminescence, 24 h; Potency, µM (top dose mostly 9.22 µM), hits mostly activators; 320,000 tested, 2.8% active; also: nearly all actives have a fitted effect of over 60% in size
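Steps: seed 1500 Huh7 Rab9-luc cells per well, rest 2 h at 37 °C; add compound in DMSO; incubate 24 h; add luciferase reagent, 10 min ambient; read luminescence.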
Hits are given with their value; - = inactive; ? = inconclusive; . = no result shown; [ ] = another dose, or the depositor's remark. An excerpt weighted towards active compounds, which were near 9.4% of everything screened. Calls follow the shape of the dose curve; as a rule, active = well fitted curve in the direction sought with a large enough effect; inconclusive = small, poorly fitted or top-dose-only effect, or another doubt; inactive = no such curve, though single readings can be large; an effect the other way counts as inactive or inconclusive.

SMILES	FLuc counter	NPC1 promoter act	SMN2 splice up	ELG1 genotox	ELG1 DNA repair	Rab9 promoter act
CSc1ccc(CCNC(=O)c2sc3ncccc3c2-n2cccc2)cc1	-	.	.	.	.	.
C=C(C)Cn1c(=O)c2c(nc3n2CCCN3CCc2ccccc2)n(C)c1=O	-	-	.	-	16µM	-
CCOc1ccc(-c2nc(CCl)cs2)cc1OC	17µM	-	-	?	?	-
O=C(N/N=C/c1ccccn1)c1ccc(Br)cc1	10.7µM	?	-	?	?	?
O=C(Cc1ccccc1)Nc1cc2c(cc1Cl)OCCCO2	17µM	3.2µM	.	?	?	2.8µM
Cc1ccccc1NC(=O)Cn1nc(-c2ccc(F)cc2)c2cnc3ccccc3c21	-	.	.	.	.	.
COc1cccc(CNC(=O)CCc2c(C)c3cc4c(C)coc4cc3oc2=O)c1	-	.	-	.	.	.
CC(C)C(=O)Nc1nnc(S(=O)(=O)N(C)Cc2ccc(F)cc2)s1	-	.	.	.	.	.
Cc1cc(C)c[n+](CC(=O)c2ccccc2)c1	-	-	.	-	-	-
CC(C)c1ccc(CN(Cc2ccco2)c2cnc(S(C)(=O)=O)nc2C(=O)Nc2ccc(F)cc2)cc1	-	.	.	.	.	.
CCN1CCN(Cc2ccc(NC(=O)c3ccc(C)c(NC(=O)c4ccnnc4)c3)cc2C(F)(F)F)CC1	-	-	.	-	-	-
O=C(Nc1ncc([N+](=O)[O-])s1)c1ccc2c(c1)OCO2	0.107µM	3.16µM	.	?	?	1.26µM
CCc1cc(CNC(=O)CCc2nnc(CCCc3ccccc3)o2)on1	19µM	?	15.8µM	18.3µM	?	3.55µM
Cc1cccc(Nc2nc(-c3ccccc3)c(C(=O)Nc3cccnc3)s2)c1	17µM	-	-	-	13µM	-
Cn1cccc1C(=O)NC(=O)COC(=O)c1ccccc1O	-	-	35µM	-	-	-
COc1ccc(/C=N/Nc2ncnc(Cl)c2N)cc1OC	21µM	-	-	-	?	-
CC1CCc2sc(C(=O)OCC(=O)NCc3ccccc3)cc2C1 (stereo unspecified)	-	-	.	-	-	-
Clc1cc2c(c(CSC3=NCN(CC4CC4)CN3)c1)OCOC2	.	.	-[9.22 µM]	.	.	.
COc1ccc(C(=O)Nc2cccc(OC(=O)c3ccc(C)c(C)c3)c2)cc1	11µM	?	?	-	?	-
O=C(Nc1ccc2[nH]c3c(c2c1)CCCC3)c1ccco1	?	-	?	-	4.5µM	-
COc1cccc(N2CCN(C(=O)CCCCCn3c(=S)[nH]c4cc5c(cc4c3=O)OCO5)CC2)c1	-	-	.	?	-	-
COC(=O)C1NN=C(C(=O)c2ccc(Cl)cc2)C1c1ccc(OC)cc1 (stereo unspecified)	-	-	-	-	?	-
CCOc1ccc(CC2NCCc3cc(OCC)c(OCC)cc32)cc1OCC (stereo unspecified)	-	-	-	-	15µM	-
O=C(Nc1ccc([N+](=O)[O-])cc1)c1cn(-c2ccccc2)nc1-c1cc2ccccc2o1	-	-	-	?	-	-
CCOc1ccc(OCC)c(NC(=O)Cn2ncc3c4ccccc4n(Cc4ccccc4)c3c2=O)c1	-	.	-	.	.	.
SMILES	FLuc counter	NPC1 promoter act	SMN2 splice up	ELG1 genotox	ELG1 DNA repair	Rab9 promoter act
CCC(=O)Nc1cc(-c2nc3cc(C)cc(C)c3o2)ccc1C	1.7µM	.	-	.	.	.
S=C(c1ccc(-c2cc(Cl)ccc2Cl)o1)N1CCCCC1	16.9µM	-	-	-	-	-
Cc1oc(-c2ccc(C(=O)N(C)Cc3ccccc3)cc2)nc1CN1CCc2ccccc21	-	.	.	.	.	.
Cc1cc(C)c(S(=O)(=O)NCC(c2ccc(N(C)C)cc2)N2CCOCC2)c(C)c1 (stereo unspecified)	-	.	.	.	.	.
O=C(CSc1ccc(-c2cccc([N+](=O)[O-])c2)nn1)N1CCCC1	-	-	-	-	?	-
O=C(/C=C\Nc1ccc(Br)cc1)c1cccnc1	0.95µM	1.8µM	.	21µM	?	1.3µM
C/C(=N\NC(=O)c1cc(-c2ccco2)nc2ccccc12)c1cccnc1	13.5µM	-	-	-	-	-
O=C(Nc1nc(-c2ccccn2)cs1)c1ccc(Cl)s1	16.9µM	-	-	-	?	-
Cc1ccc(-c2cc(C(=O)NC3=NCCS3)c3cc(Br)ccc3n2)o1	6µM	-	-	-	-	-
c1ccc(SCc2nc3ccccc3[nH]2)nc1	21µM	?	-	?	?	?
Cc1nc(N2CCOCC2)c2c(C)c(C(=O)Nc3ccccc3Cl)sc2n1	-	-	-	-	-	-
O=C(/C=C/c1ccc([N+](=O)[O-])s1)N1CCCCC1	-	-	-	-	?	-
Cc1cc(=O)n(-c2ccc3ccccc3n2)[nH]1	?	-	-	?	?	-
C[C@H](C(=O)c1ccncc1)c1ccccn1	.	.	-[9.22 µM]	.	.	.
O=C(/C=C/Nc1cccc([N+](=O)[O-])c1)c1cccs1	1.7µM	-	16µM	?	?	3.2µM
CCOc1ccc(OCCSc2nc(N)cc(=O)[nH]2)cc1	?	-	.	-	?	-
Cc1ccccc1C(=O)Nc1cccc(OCc2cc(=O)n3cccc(C)c3n2)c1	-	.	.	.	.	.
O=C(CCSc1ccc(F)cc1)Nc1ccc(-n2cnnn2)cc1	-	-	-	-	18.4µM	-
CCn1c(CCc2ccccc2)nc2ccccc21	16.9µM	-	.	-	?	-
Cc1cccc(/C(N)=N/OC(=O)c2ccc3c(c2)OCO3)c1	0.19µM	2.8µM	25µM	9.2µM	?	2.8µM
CCOC(=O)c1ccc(NC(=O)Nc2cccc(C)n2)cc1	-	-	-	?	-	-
CCCN(C(=O)Cn1ncc2c([nH]c3ccccc32)c1=O)c1ccc(F)cc1	-	.	.	.	.	.
CC(=O)NCCc1nc2cc(NC(=O)c3ccc(Cl)cc3)ccc2n1C	8.5µM	0.71µM	.	5.8µM	?	1.1µM
Cc1nc(N2CCOCC2)c2nc(-c3ccccc3)n(C(C)CN(C)C)c2n1 (stereo unspecified)	.	.	-	.	.	.
COC(=O)c1cccc(NC(=O)c2cc3sccc3n2C)c1	15µM	1.3µM	11µM	?	?	1.8µM
SMILES	FLuc counter	NPC1 promoter act	SMN2 splice up	ELG1 genotox	ELG1 DNA repair	Rab9 promoter act
O=C(Nc1ccc(-c2cn3c(n2)SCC3)cc1)c1ccc2ccccc2n1	19µM	-	-	-	?	-
COc1ccc(NS(=O)(=O)c2ccc3c(c2)n(C)c(=O)n3C)cc1	-	-	-	-	?	-
CCN(C(=O)CSc1nc2ccccc2n1CC(=O)NCc1ccc(OC)cc1)c1ccccc1	-	.	.	.	.	.
Cc1ccc(CNc2cc(C)nc3nc(-c4cccc(C)c4)nn23)cc1	12µM	.	.	.	.	.
Cc1ccc(NC(=O)CSc2ccc(-c3ccccn3)nn2)c(C)c1	-	-	.	-	21µM	-
CCOc1ccc(/C=C/c2nc3ccccc3n2S(=O)(=O)c2ccc(Br)cc2)cc1	0.85µM	.	2.8µM	.	.	.
Cc1cc(C(=O)Nc2ccccn2)no1	?	?	11µM	?	?	?

High-throughput results as filed in PubChem BioAssay.
